According to the supplement of paper PMC3545927:
Some of the results follow. How many sequences the whole screen found active is unknown.

B1: HC1013 (peptide)
chain: CAFDEMEECSAGNASASA
B2: FS-439 (peptide)
chain: CAHIFRKRRPAGNASASA
B3: FS-2004 (peptide)
chain: CAREHRSGEPAGNASASA
B4: FS-2420 (peptide)
chain: CARHLRSLEPAGNASASA
B5: FS-1511 (peptide)
chain: CAAQAREKRFAGNASASA
B6: FS-1955 (peptide)
chain: CARHLRSKVTAGNASASA
B7: FS-711 (peptide)
chain: CARQERNKRFAGNASASA
B8: FS-2956 (peptide)
chain: CARIVRSLMPAGNASASA
B9: FS-1730 (peptide)
chain: CARKNRSHIPAGNASASA
B10: HC2412 (peptide)
chain: CAEVPCHRPEAGNASASA
B11: HC2344 (peptide)
chain: CAEVICHRPSAGNASASA
B12: HC1825 (peptide)
chain: CALTPCSGSWAGNASASA
B13: FS-1916 (peptide)
chain: CARQNRSVRLAGNASASA
B14: FS-1715 (peptide)
chain: CARHLREVGDAGNASASA
B15: FS-1714 (peptide)
chain: CARHKRGRGDAGNASASA
B16: HC1222 (peptide)
chain: CATELDGVRLAGNASASA
B17: FS-3040 (peptide)
chain: CARQNRGFRAAGNASASA
B18: HC1206 (peptide)
chain: CAVEIRQVGDAGNASASA
B19: FS-493 (peptide)
chain: CARQNREKRFAGNASASA
B20: FS-956 (peptide)
chain: CARQNRWKRQAGNASASA
B21: HC829 (peptide)
chain: CAETAGARLVAGNASASA
B22: HC568 (peptide)
chain: CAAASCGGVVAGNASASA
B23: HC2081 (peptide)
chain: CAVVCCSMNYAGNASASA
B24: HC381 (peptide)
chain: CALFYHHKFNAGNASASA
B25: FS-2939 (peptide)
chain: CARHLRANMTAGNASASA
B26: FS-2940 (peptide)
chain: CARHLRNVYAAGNASASA
B27: FS-706 (peptide)
chain: CARHLREKRFAGNASASA
B28: HC1711 (peptide)
chain: CAMEDCSQHLAGNASASA

Target: furin, P09958
Sequence (P09958 whole entry): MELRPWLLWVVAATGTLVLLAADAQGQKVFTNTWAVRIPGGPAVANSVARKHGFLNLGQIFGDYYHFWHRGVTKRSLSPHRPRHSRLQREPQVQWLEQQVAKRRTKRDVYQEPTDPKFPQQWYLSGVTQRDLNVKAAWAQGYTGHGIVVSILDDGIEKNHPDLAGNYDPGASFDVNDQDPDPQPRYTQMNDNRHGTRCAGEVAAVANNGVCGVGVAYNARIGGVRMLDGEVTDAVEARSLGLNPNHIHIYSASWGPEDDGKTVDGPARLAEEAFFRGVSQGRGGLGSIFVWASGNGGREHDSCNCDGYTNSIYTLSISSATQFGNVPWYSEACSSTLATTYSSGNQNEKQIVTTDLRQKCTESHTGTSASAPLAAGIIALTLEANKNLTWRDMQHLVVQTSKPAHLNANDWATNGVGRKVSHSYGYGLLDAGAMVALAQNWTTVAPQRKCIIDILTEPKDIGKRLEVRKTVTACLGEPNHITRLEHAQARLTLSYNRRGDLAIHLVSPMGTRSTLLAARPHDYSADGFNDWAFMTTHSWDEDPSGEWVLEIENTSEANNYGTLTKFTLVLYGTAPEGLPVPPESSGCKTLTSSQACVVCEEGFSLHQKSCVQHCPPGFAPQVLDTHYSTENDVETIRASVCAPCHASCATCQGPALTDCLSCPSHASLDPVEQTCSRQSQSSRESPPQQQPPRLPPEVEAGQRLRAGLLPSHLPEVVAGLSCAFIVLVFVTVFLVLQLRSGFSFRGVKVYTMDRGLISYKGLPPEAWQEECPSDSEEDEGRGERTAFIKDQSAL
Assay: furin cleavage Z-score vs untreated control; higher = more cleavage, active = 3.5 or more, inactive = 1 or less, 8 variable residues between constant flanks
Outline: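 In 50 mM HEPES pH 7.5 with CaCl2 and NaCl, purified furin was incubated with bead-anchored 8-mer peptide–cDNA fusions at 1:10 enzyme:substrate in 0.01 ml. Incubation times were 7.5, 15 and 30 min. DNA set free by cleavage was adapter-tagged by PCR and sequenced, with read counts taken as abundance. Log counts relative to furin-free reactions, after lowess adjustment and median absolute deviation scaling, form the cleavage Z-score.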

| Sequence | furin cleavage Z-score (7.5 min) | furin cleavage Z-score (15 min) | furin cleavage Z-score (30 min) |
| --- | --- | --- | --- |
| B1 | 0.602 (inactive) | 0.715 (inactive) | 0.322 (inactive) |
| B2 | -0.371 (inactive) | -0.427 (inactive) | -0.596 (inactive) |
| B3 | -1.1 (inactive) | -0.712 (inactive) | -1.7 (inactive) |
| B4 | 5.02 (active) | 6.47 (active) | 5.66 (active) |
| B5 | 6.88 (active) | 8.08 (active) | 8.04 (active) |
| B6 | -0.109 (inactive) | -0.365 (inactive) | 0.464 (inactive) |
| B7 | 8.02 (active) | 9.31 (active) | 10.8 (active) |
| B8 | 6.15 (active) | 8.67 (active) | 10.9 (active) |
| B9 | 0.266 (inactive) | -0.138 (inactive) | -0.417 (inactive) |
| B10 | 1.1 | 0.551 (inactive) | -0.217 (inactive) |
| B11 | -0.36 (inactive) | -0.916 (inactive) | 1.17 |
| B12 | -0.28 (inactive) | -0.817 (inactive) | -0.734 (inactive) |
| B13 | 2.12 | 3.53 (active) | 4 (active) |
| B14 | 2.58 | 3.76 (active) | 3.94 (active) |
| B15 | 0.301 (inactive) | 2.2 | 1.5 |
| B16 | -1.97 (inactive) | -0.317 (inactive) | -1.04 (inactive) |
| B17 | -0.161 (inactive) | 0.266 (inactive) | 0.111 (inactive) |
| B18 | -0.56 (inactive) | -1.09 (inactive) | -1.86 (inactive) |
| B19 | 8.07 (active) | 9.73 (active) | 9.9 (active) |
| B20 | 13.6 (active) | 16.1 (active) | 9.49 (active) |
| B21 | 1.45 | 1.12 | -1.04 (inactive) |
| B22 | -0.496 (inactive) | -0.825 (inactive) | 0.0661 (inactive) |
| B23 | -0.198 (inactive) | -1.19 (inactive) | -1.03 (inactive) |
| B24 | -0.625 (inactive) | -2.1 (inactive) | -0.731 (inactive) |
| B25 | -0.54 (inactive) | -1.02 (inactive) | -1.63 (inactive) |
| B26 | 0.638 (inactive) | -0.594 (inactive) | 1.3 |
| B27 | 6.75 (active) | 9.12 (active) | 10.1 (active) |
| B28 | 0.722 (inactive) | 2.02 | 1.16 |
